Test results taken from PubChem BioAssay (NCATS).
Values joined by “and” are separate entries in the source; they are usually repeats but may differ in a detail not shown here. Equal values may be shown once. Inconclusive results are not listed. A call without a number means that no potency is given here. Some structures have more than one record in an assay (separate samples or runs), and their calls can disagree. Active and inactive are the calls of the source. Unless noted, calls come from the whole dose curve; as a rule, active = well fitted curve in the direction sought with a large enough effect; inconclusive = small, poorly fitted or top-dose-only effect, or another doubt; inactive = no such curve, though single readings can be large; an effect the other way counts as inactive or inconclusive.

How the values were obtained:
[1] = molecular target: Calcium and integrin-binding protein 1 (Homo sapiens) (UniProt Q99828); assay: Primary qHTS for Identification of Calcium Integrin Binding Protein 1 (CIB1) Competitor (AID 1508620);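 note: GST tagged CIB1 binding a fluorescein labelled alphaIIb integrin peptide tracer; top concentration of the series differs between compounds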
In short: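 CIB1-GST (1 uM final) and compound incubated 15 min at room temperature before adding FITC-alphaIIb peptide tracer (100 nM final). Competition for binding read by fluorescence polarization (ex 480, em 540) after another 15 min at room temperature.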

[2] = molecular target: Cytochrome P450 2D6 (Homo sapiens) (UniProt P10635); assay: Cytochrome P450 family 2 subfamily D member 6 (CYP2D6) small molecule antagonists: luciferase biochemical (cell-free) qHTS assay (AID 1645840; active = well fitted curve in the direction sought with a large enough effect in the repeat runs; an effect the other way counts as inactive or inconclusive; note: nearly all actives have a fitted effect of over 55% in size; note: potency is the fitted concentration of half-maximal effect; for activity change, negative = inhibition: series mostly up to about 57 µM)
In short: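 P450-Glo luminescent screen: recombinant CYP2D6 enzyme–proluciferin substrate mix preincubated with compound 10 min at room temperature, then NADPH regeneration added for 1 h at room temperature. Detection reagent added for 20 min; luciferin light read as relative luminescence units.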

[3] = molecular target: Cytochrome P450 2C9 (Homo sapiens) (UniProt P11712); assay: Cytochrome P450 family 2 subfamily C member 9 (CYP2C9) small molecule antagonists: luciferase biochemical (cell-free) qHTS assay (AID 1645842; active = well fitted curve in the direction sought with a large enough effect in the repeat runs; an effect the other way counts as inactive or inconclusive; note: nearly all actives have a fitted effect of over 55% in size; note: potency is the fitted concentration of half-maximal effect; for activity change, negative = inhibition: series mostly up to about 57 µM)
In short: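 Luminescence, after 20 min with luciferin detection reagent, reflected CYP2C9 turnover during a 1 h NADPH-driven reaction at 37C. Enzyme-substrate mix contained 0.4% bovine serum albumin and was preincubated with compound 10 min at room temperature.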

[4] = Primary qHTS for inhibitors of nuclear receptor binding SET domain protein 2 (NSD2) in an isogenic RCH-ACV NSD2 p.E1099K mutant (9B) (AID 1645876); note: nearly all actives have a fitted effect of over 70% in size; note: potency is the fitted concentration of half-maximal effect

Sequence of Cytochrome P450 2C9 (Homo sapiens) (P11712 whole entry, looked up): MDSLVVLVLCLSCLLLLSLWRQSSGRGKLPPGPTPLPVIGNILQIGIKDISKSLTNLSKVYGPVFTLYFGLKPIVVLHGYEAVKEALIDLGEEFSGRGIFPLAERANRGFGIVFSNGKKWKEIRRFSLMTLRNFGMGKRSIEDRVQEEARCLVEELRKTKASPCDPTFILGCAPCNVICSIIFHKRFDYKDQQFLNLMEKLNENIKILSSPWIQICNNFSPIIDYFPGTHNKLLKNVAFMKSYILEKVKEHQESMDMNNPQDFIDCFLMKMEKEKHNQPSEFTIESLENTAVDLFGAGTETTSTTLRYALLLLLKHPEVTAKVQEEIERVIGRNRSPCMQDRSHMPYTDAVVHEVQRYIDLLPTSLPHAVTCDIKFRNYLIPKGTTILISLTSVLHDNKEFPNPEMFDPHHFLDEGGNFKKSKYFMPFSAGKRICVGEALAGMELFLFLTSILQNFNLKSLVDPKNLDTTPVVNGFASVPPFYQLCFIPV
Sequence of Calcium and integrin-binding protein 1 (Homo sapiens) (Q99828 whole entry, looked up): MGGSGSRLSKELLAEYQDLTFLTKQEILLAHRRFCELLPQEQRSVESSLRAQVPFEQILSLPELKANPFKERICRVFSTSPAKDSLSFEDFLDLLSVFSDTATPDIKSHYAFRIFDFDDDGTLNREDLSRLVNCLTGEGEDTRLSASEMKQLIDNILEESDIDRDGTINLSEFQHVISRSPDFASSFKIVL
Sequence of Cytochrome P450 2D6 (Homo sapiens) (P10635 whole entry, looked up): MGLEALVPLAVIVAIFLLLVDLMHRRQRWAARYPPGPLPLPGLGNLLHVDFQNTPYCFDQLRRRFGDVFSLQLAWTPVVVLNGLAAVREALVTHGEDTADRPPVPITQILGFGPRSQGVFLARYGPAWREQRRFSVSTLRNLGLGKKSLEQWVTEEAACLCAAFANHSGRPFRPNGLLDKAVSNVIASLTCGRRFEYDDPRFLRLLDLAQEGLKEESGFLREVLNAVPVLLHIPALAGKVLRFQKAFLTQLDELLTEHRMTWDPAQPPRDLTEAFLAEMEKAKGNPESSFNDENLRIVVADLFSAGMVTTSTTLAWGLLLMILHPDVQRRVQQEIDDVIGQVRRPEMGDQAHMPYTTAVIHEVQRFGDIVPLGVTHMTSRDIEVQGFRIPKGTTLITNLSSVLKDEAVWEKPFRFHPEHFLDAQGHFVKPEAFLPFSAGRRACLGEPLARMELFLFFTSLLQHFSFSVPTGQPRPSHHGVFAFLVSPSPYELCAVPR

Row | SMILES | Potency [1] | Potency [2] | Potency [3] | Potency [4] | activity change, negative = inhibition [2] | activity change, negative = inhibition [3] | activity change, negative = viability loss [4]
1 | Cc1nc(C)c(-c2ccc(C3CCC(CC(=O)O)CC3)cc2)nc1C(N)=O (stereo not given) | inactive | inactive | inactive | inactive | – | – | –
2 | Cc1cccc2c1NC(=O)C2(c1ccc(O)cc1)c1ccc(O)cc1 | inactive | 26.8 µM (active) | 9.52 µM (active) | 3.25 µM (active) | – | – | –
3 | CC(=O)N1CCN(C(=O)Cc2ccc(Nc3ncc(F)c(Nc4ccc(C(=O)Nc5ccccc5Cl)cc4)n3)cc2)CC1 | inactive | inactive | 0.477 µM (active) | 1.63 µM (active) | – | – | –
4 | O=C(c1cccc(Cl)c1F)N1CCN(Cc2cccc(Nc3nccs3)n2)CC1 | inactive | 1.69 µM (active) | 3.38 µM (active) | 0.817 µM (active) | – | – | –
5 | NC(=O)c1cccc2cn(-c3ccc(C4CCCNC4)cc3)nc12 (stereo not given) | inactive | inactive | inactive | 3.25 µM (active) | – | – | –
6 | NCc1ccc(Nc2ncc(F)c(Nc3ccccc3)n2)cc1 | inactive | 15.1 µM (active) | 6.74 µM (active) | 3.25 µM (active) | – | – | –
7 | CCOc1ccc(NC(=S)N2CCC(C(O)(c3ccccc3)c3ccccc3)CC2)cc1 | inactive | 2.68 µM (active) | 9.52 µM (active) | inactive | – | – | –
8 | Cc1cc(C(=O)N2CCCCc3ccccc32)ccc1CNC(=O)N1CCC[C@H]1C(=O)N(C)C | inactive | inactive | inactive | inactive | – | – | –
9 | COc1ccc([C@H]2CNC(=O)C2)cc1OC1CCCC1 | inactive | inactive | inactive | inactive | – | – | –
10 | Cn1c2ccc(F)cc2c2c(C(=O)N3CCCC3)cn(-c3ccccc3)c(=O)c21 | inactive | inactive | 1.51 µM (active) | inactive | – | – | –
11 | O=C(O)C1CN(Cc2ccc(-c3nc4cc(Cc5ccccc5F)ccc4s3)c(F)c2)C1 | inactive | – | – | – | 8.94% [at 11.5 µM] (inactive) | -11.3% [at 11.5 µM] (inactive) | 0.892% [at 9.23 µM] (inactive)
12 | CN[C@H](C(=O)N[C@H](C(=O)N(C)[C@H](/C=C(\C)C(=O)O)C(C)C)C(C)(C)C)C(C)(C)c1ccccc1 | inactive | inactive | inactive | inactive | – | – | –
13 | O=C(O)[C@@H]1C[C@H]2C[C@@H](CCc3nn[nH]n3)CC[C@H]2CN1 | inactive | inactive | inactive | inactive | – | – | –
14 | COc1ccc(C2(O)CCC(N3CC[C@@H](NC(=O)CNC(=O)c4cccc(C(F)(F)F)c4)C3)CC2)cn1 (stereo not given in full) | inactive | 10.7 µM (active) | inactive | inactive | – | – | –
15 | Cn1c(=O)n(-c2ccc(C(C)(C)C#N)cc2)c2c3cc(C#Cc4cccnc4)ccc3ncc21 | inactive | inactive | 0.522 µM (active) | 0.0178 µM (active) | – | – | –
16 | CNC(=O)c1cccc(-c2ccc3c(N4CCOC[C@@H]4C)nc(N4CCOC[C@@H]4C)nc3n2)c1 | inactive | inactive and 15.1 µM (active) | 12 µM (active) and 10.7 µM (active) | 129 nM (active) and 326 nM (active) and 148 nM (active) | – | – | –
17 | O=C(O)CC1CCC(c2ccc(-c3ccc4nc(C(=O)NCc5ccc(OC(F)(F)F)cc5)cn4c3)cc2)CC1 (stereo not given) | inactive | inactive | – | inactive | – | – | –
18 | CCN1CCN(Cc2ccc(NC(=O)c3ccc(C)c(/C=C/c4cnc5[nH]ccc5c4OC)c3)cc2C(F)(F)F)CC1 | inactive | 6.74 µM (active) | 12 µM (active) | 129 nM (active) and 1.05 µM (active) | – | – | –
19 | CCN(Cc1cccnc1)C(=O)CN(c1ccc(OC)nc1)S(=O)(=O)c1ccccc1C | inactive | inactive | 19 µM (active) | inactive | – | – | –
20 | Cc1ccc(C(=O)Nc2noc3ccccc23)cc1 | inactive | 7.56 µM (active) | 16.9 µM (active) | inactive | – | – | –
21 | COc1cc(N2CCOCC2)ccc1Nc1ncc(Cl)c(Nc2ccccc2NS(C)(=O)=O)n1 | inactive | 15.1 µM (active) | inactive | 1.15 µM (active) | – | – | –
22 | Cc1c[nH]c2nccc(Oc3c(F)cc(Nc4cc(Cl)nc(N)n4)cc3F)c12 | inactive | 6.74 µM (active) | 15.1 µM (active) | 0.728 µM (active) | – | – | –
23 | CC(C)(C)NC(=O)[C@@H](c1cccnc1)N(C(=O)c1ccco1)c1ccc(C(C)(C)C)cc1 | inactive | – | 5.35 µM (active) | – | – | – | –
24 | C[C@@H]1COCCN1c1cc(C2(S(C)(=O)=O)CC2)nc(-c2cccc3[nH]ccc23)n1 | inactive | inactive | – | 0.515 µM (active) | – | – | –
25 | CC(C)c1cc(CNc2nc(Nc3cc(C4CC4)[nH]n3)cc(N3CCN(C)CC3)n2)on1 | inactive | 2.68 µM (active) | – | 64.9 nM (active) and 525 nM (active) | – | – | –
